Compound activity deposited in PubChem by Sanford-Burnham Center for Chemical Genomics.
An excerpt weighted towards active compounds, which were near 3.9% of everything screened.
HIF-2a inh – inhibitors of HIF-2a | 786-0 RCC cells HIF-2a reporter, luciferase luminescence, overnight | inhibition, % at 18.8 µM | hit rate 0.72% among 360,000 | AID 624352;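 active means inhibition of the luminescence signal of 40% or more relative to plate controls, in a single-dose primary screen at 18.75 µM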
CF NFkB inh – inhibitors of cystic fibrosis induced NF-kB; KKLEB NF-kB-GFP reporter, PAF-induced, GFP fluorescence overnight; inhibition, % at 5 µM; hit rate 0.86% among 360,000; AID 588850;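 active means at least 50% inhibition at 5 µM, scaled per plate between neutral and stimulator controls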;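 further: PAF is a Pseudomonas aeruginosa culture filtrate used as stimulus; plate controls were PAF-stimulated DMSO wells for no effect and unstimulated DMSO wells for full effect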
KKLEB tox – CF airway cell cytotoxicity counter-screen. KKLEB CF airway cells viability, ATPlite luminescence, overnight; stronger effect = lower value; cells stimulated with P. aeruginosa culture filtrate. activity change (cytotoxicity), % at 5 µM. hit rate 0.36% among 360,000;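 active means corrected activity change at or below -50% at 5 µM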
TWEAK-Fn14 inh – blocks TWEAK-Fn14 interaction in a reporter cell assay; TWEAK-stimulated Fn14 reporter cells, luciferase luminescence, 8 h; inhibition, % at 10 µM; hit rate 2% among 360,000; AID 1159606; in the data active means inhibition above about 50%
Peg3 promoter – Peg3 promoter activity inhibition | HeLa PEG-Prom luciferase reporter, luminescence, overnight | hit rate 1.7% among 360,000 | inhibition, % at 20 µM;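 active means inhibition of at least 50% at 20 µM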
TROY signal inh – TROY signaling inhibition; Q293 LMP1-TROYcd NF-kB luciferase reporter, 4 h; hit rate 0.98% among 360,000; AID 1347056; inhibition, % at 10 µM;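 active means compounds whose plate-normalised and pattern-corrected inhibition of the luciferase reporter signal at the single screening dose is 50% or more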
The depositor's hits bear a star.

Results for Cc1cc(NC(=O)CCC(=O)N(c2ccccc2)C(C(=O)NC(C)(C)C)c2ccccc2Cl)no1 (centres undefined) ?
HIF-2a inh: 4; CF NFkB inh: 7; KKLEB tox: 7; TWEAK-Fn14 inh: 25; Peg3 promoter: 9; TROY signal inh: 24

What do the screens show for `CCOC(=O)C1=C(COC(=O)COc2ccc(C#N)cc2)NC(=O)NC1C` (centres undefined)?
HIF-2a inh: 3; CF NFkB inh: 6; KKLEB tox: 10; TWEAK-Fn14 inh: 90*; Peg3 promoter: 9; TROY signal inh: -1

What do the screens show for `O=C1C=C(NCc2ccc(Cl)c(Cl)c2)CC1`?
HIF-2a inh: 18; CF NFkB inh: -3; KKLEB tox: -1; TWEAK-Fn14 inh: 14; Peg3 promoter: -3; TROY signal inh: 12

How did CNC(=O)C12N=CNN=C1N(C)C(=O)N2C (centres undefined) do in these assays?
HIF-2a inh: 13; CF NFkB inh: 7; KKLEB tox: 5; TWEAK-Fn14 inh: 0; Peg3 promoter: 1; TROY signal inh: 7

How did C#CCOCCOCCOCCNc1nc(N2CCN(C(=O)CCCCCCCCCCNC(=O)[C@H](CCCCN)n3cc(C[C@@H](C)CC)nn3)CC2)nc(N2CCN(C(=O)CCCCCCCCCCNC(=O)[C@H](CCCN=C(N)N)n3cc(C[C@@H](C)CC)nn3)CC2)n1 do in these assays?
HIF-2a inh: 41*; CF NFkB inh: 12; KKLEB tox: 0; TWEAK-Fn14 inh: 60*; Peg3 promoter: 101*; TROY signal inh: 41

What do the screens show for `CCS(=O)(=O)Nc1ccc(-c2nc3cccnc3s2)cc1`?
HIF-2a inh: -60; CF NFkB inh: 6; KKLEB tox: -3; TWEAK-Fn14 inh: 69*; Peg3 promoter: -117; TROY signal inh: 44

Results for Cc1cccc(OCCN2CSC(=S)N(C)C2)c1 ?
HIF-2a inh: 13; CF NFkB inh: -5; KKLEB tox: -2; TWEAK-Fn14 inh: 0; Peg3 promoter: 57*; TROY signal inh: -8

What do the screens show for `CC1Cc2ccccc2N1C(=O)COC(=O)c1c2c(nc3ccccc13)CCCCC2` (centres undefined)?
HIF-2a inh: -25; CF NFkB inh: 43; KKLEB tox: -6; TWEAK-Fn14 inh: 35; Peg3 promoter: 51*; TROY signal inh: -7

What do the screens show for `CCOc1ccc(N2CC(C(=O)Nc3ccccc3C(=O)N3CCOCC3)CC2=O)cc1` (centres undefined)?
HIF-2a inh: 11; CF NFkB inh: -9; KKLEB tox: 2; TWEAK-Fn14 inh: -6; Peg3 promoter: 8; TROY signal inh: -17

What do the screens show for `O=C(N/N=C\c1ccc([N+](=O)[O-])s1)c1cncc(Br)c1`?
HIF-2a inh: -23; CF NFkB inh: 12; KKLEB tox: 16; TWEAK-Fn14 inh: 53*; Peg3 promoter: 63*; TROY signal inh: 14

What do the screens show for `CC(C)Cn1c([N+](=O)[O-])nc2c1c(=O)[nH]c(=O)n2C`?
HIF-2a inh: 9; CF NFkB inh: 49; KKLEB tox: 2; TWEAK-Fn14 inh: 48; Peg3 promoter: 17; TROY signal inh: 12

How did COc1ccc(NC(=O)N(CCCN2CCOCC2)Cc2cccnc2)c(OC)c1 do in these assays?
HIF-2a inh: 7; CF NFkB inh: -16; KKLEB tox: -10; TWEAK-Fn14 inh: 5; Peg3 promoter: 9; TROY signal inh: -11

How did CCOC(=O)c1c(C)nsc1NC(=O)c1ccco1 do in these assays?
HIF-2a inh: 7; CF NFkB inh: 3; KKLEB tox: -2; TWEAK-Fn14 inh: -10; Peg3 promoter: 2; TROY signal inh: 3

Results for COc1ccc(NS(=O)(=O)c2ccc(N/N=C(\C)c3ccncc3)c([N+](=O)[O-])c2)cc1 ?
HIF-2a inh: 30; CF NFkB inh: 37; KKLEB tox: -28; TWEAK-Fn14 inh: 74*; Peg3 promoter: 28; TROY signal inh: 37

What do the screens show for `CCOC(=O)c1nc(Nc2ccc(Nc3ccccc3)cc2)c2ccccc2n1`?
HIF-2a inh: -42; CF NFkB inh: -22; KKLEB tox: 5; TWEAK-Fn14 inh: 43; Peg3 promoter: 44; TROY signal inh: 54*

How did COc1ccc(-c2c(C#Cc3ccsc3)c3cc(-c4cccc5[nH]ccc45)ccc3n2C)cc1 do in these assays?
HIF-2a inh: -3; CF NFkB inh: -6; KKLEB tox: 1; TWEAK-Fn14 inh: -15; Peg3 promoter: -4; TROY signal inh: 22

How did CC(C)(C)C(=O)Cn1ncc(N2CCCC2)c(Br)c1=O do in these assays?
HIF-2a inh: -160; CF NFkB inh: -3; KKLEB tox: 15; TWEAK-Fn14 inh: 6; Peg3 promoter: -168; TROY signal inh: -37

How did COc1ccc(N(CC(=O)Nc2ccc3c(c2)OCCO3)S(C)(=O)=O)c(OC)c1 do in these assays?
HIF-2a inh: 22; CF NFkB inh: -1; KKLEB tox: 5; TWEAK-Fn14 inh: 62*; Peg3 promoter: -56; TROY signal inh: 45

How did O=C(C1CCCN(c2ncnc3c2nc2n3CCCCC2)C1)N1CCN(c2ccc(Cl)cc2)CC1 (centres undefined) do in these assays?
HIF-2a inh: 22; CF NFkB inh: -16; KKLEB tox: -9; TWEAK-Fn14 inh: 38; Peg3 promoter: 56*; TROY signal inh: 50

Results for CCOC(=O)C1(Cc2cccc(OC)c2)CCN(C2CCOCC2)CC1 ?
HIF-2a inh: 11; CF NFkB inh: 0; KKLEB tox: -2; TWEAK-Fn14 inh: -1; Peg3 promoter: 8; TROY signal inh: 10

How did CC(C)N=C(N)N=C(N)Nc1ccc(Cl)cc1 do in these assays?
HIF-2a inh: -2; CF NFkB inh: 6; KKLEB tox: -14; TWEAK-Fn14 inh: 2; Peg3 promoter: 17; TROY signal inh: -1

How did CCN(CC)C(=O)COc1ccc(-c2nnc(N3CCCCC3)c3ccccc23)cc1 do in these assays?
HIF-2a inh: 22; CF NFkB inh: -11; KKLEB tox: -1; TWEAK-Fn14 inh: -10; Peg3 promoter: 8; TROY signal inh: 14

How did Nc1ccc2c(c1)C(=O)c1ccccc1C2=O do in these assays?
HIF-2a inh: -228; CF NFkB inh: -62; KKLEB tox: 16; TWEAK-Fn14 inh: -29; Peg3 promoter: -363; TROY signal inh: -42

What do the screens show for `O=C(COC(=O)c1ccc2c(c1)OCCO2)NCCC1=CCCCC1`?
HIF-2a inh: -49; CF NFkB inh: 0; KKLEB tox: 10; TWEAK-Fn14 inh: 96*; Peg3 promoter: -33; TROY signal inh: 37

What do the screens show for `Nc1nsc2ccccc12`?
HIF-2a inh: -8; CF NFkB inh: -14; KKLEB tox: -2; TWEAK-Fn14 inh: 26; Peg3 promoter: 51*; TROY signal inh: 12

Results for CC(=O)c1c(C)oc2ccc(NS(=O)(=O)c3ccc(F)cc3C)cc12 ?
HIF-2a inh: 15; CF NFkB inh: 6; KKLEB tox: -3; TWEAK-Fn14 inh: 56*; Peg3 promoter: 30; TROY signal inh: 33

How did CC1CN(c2sc(S(C)(=O)=O)nc2S(=O)(=O)c2ccc(Cl)cc2)CC(C)O1 (centres undefined) do in these assays?
HIF-2a inh: 7; CF NFkB inh: 30; KKLEB tox: -5; TWEAK-Fn14 inh: 57*; Peg3 promoter: 10; TROY signal inh: 20

What do the screens show for `N#Cc1ccc(/C=N/NC(=O)c2cccc(S(=O)(=O)N3CCOCC3)c2)cc1`?
HIF-2a inh: 17; CF NFkB inh: -27; KKLEB tox: 2; TWEAK-Fn14 inh: 14; Peg3 promoter: 7; TROY signal inh: 10

How did COc1ccc(CCSc2nnc(C3CCCCC3)n2N)cc1 do in these assays?
HIF-2a inh: 12; CF NFkB inh: 4; KKLEB tox: -5; TWEAK-Fn14 inh: -6; Peg3 promoter: 7; TROY signal inh: 1
